Source: PubChem
In the library only some 1.2% were active in any assay of this set; here they are far more common.
Yp Topo-I inh: Y. pestis Topo-I inhibition via cleavage products; Y. pestis Topo-I cleavage product accumulation, plate reader; activity, % at 10 µM; 360,000 tested, 0.064% active; in the data active means activity above about 50%, passing the limit was not always enough
PrP 5UTR inh: suppresses PrP 5' UTR mRNA reporter expression | cell-based PrP 5' UTR mRNA reporter, plate reader | inhibition, % (concentration not given with the values) | 340,000 tested, 0.35% active | AID 488862; in the data active means inhibition above about 52%; further: 0 = median of the neutral control wells
FadD28 binding: blocks FadD28 binding to the bisubstrate probe. 360,000 tested, 0.22% active. AID 588549. inhibition, % at 12.5 µM. fluorescence polarization; in the data active means inhibition above about 8.5%, passing the limit was not always enough
PfHsp40 yeast: restores yeast growth despite PfHsp40 toxicity; S. cerevisiae expressing PfHsp40, growth rescue, ATP luminescence; growth rescue, % at 12.5 µM; 340,000 tested, 0.68% active; in the data active means growth rescue above about 28%, passing the limit was not always enough;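 further: yeast W303a lacking pdr1 and pdr3 grown in galactose medium; growth measured after three days at 30 °C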
BioA inh: BioA (M. tuberculosis) enzyme inhibition; purified M. tuberculosis BioA enzyme, plate reader; inhibition, % at 9.99 µM; 360,000 tested, 0.096% active; in the data active means inhibition above about 40%
TcdB GH inh: inhibitors of Clostridioides difficile toxin B glycohydrolase. P18177. 350,000 tested, 0.24% active. AID 652162. TcdB glycohydrolase enzymatic assay, plate reader. inhibition, % at 9.99 µM; in the data active means inhibition above about 10%
* hit, by the source's call; · = not tested or not shown.

SMILES	Yp Topo-I inh	PrP 5UTR inh	FadD28 binding	PfHsp40 yeast	BioA inh	TcdB GH inh
COC(=O)c1ccc(Cn2cnc3c(sc4nc(N5CCOCC5)c5c(c43)CCCC5)c2=O)o1	52*	-8	-4	3	-1	·
COc1ccc(OC)c2[nH]c(C(=O)N3CCC(C(=O)O)CC3)cc12	0	2	0	1	-3	0
Cc1noc(C)c1S(=O)(=O)N(C)C[C@H]1Oc2ccc(NC(=O)Cc3ccccc3)cc2CC(=O)N([C@@H](C)CO)C[C@@H]1C	·	·	·	·	-2	·
O=C1CCCC/C1=C\Nc1ccc(C(=O)O)c(O)c1	-1	-4	31*	0	·	0
Cc1ccc(OC(=O)COc2ccccc2C)c(-n2nc3ccccc3n2)c1	3	-74	2	0	-5	·
COc1cccc(S(=O)(=O)N2C[C@@H](O)COC[C@H]3O[C@H](CC(=O)Nc4ccccc4)CC[C@@H]32)c1	·	·	·	·	5	-3
Cn1c(=N)n(CC(=O)c2ccccc2)c2ccccc21	4	·	-1	·	1	1
COc1ccc2c3c(n(C)c2c1)[C@@H](CO)N(C(C)=O)CC31CCN(Cc2ccccc2OC)CC1	·	·	·	·	·	-1
COc1ccc(NC(=O)Nc2ccc3c(c2)C(=O)N([C@@H](C)CO)C[C@@H](C)[C@@H](CN(C)C(=O)Nc2ccc4c(c2)OCO4)O3)cc1	·	·	·	·	-4	·
C[C@@]12CCC=C[C@H]1[C@H](c1ccc3ccccc3c1Br)N(Cc1ccccc1)C2=O	39	-10	-1	65*	-1	0
COCCn1c(=S)[nH]c2sc3c(c2c1=O)CCC(C)C3 (stereo not given)	-1	-20	12*	1	2	3
O=C(Nc1cccc(Cl)c1)ON=C1c2ccccc2-c2ccccc21	-3	-34	-4	37*	·	2
COC(=O)C[C@@H]1CC[C@H]2[C@@H](COC[C@@H](O)CN2C(=O)Nc2cccc(F)c2)O1	·	·	·	·	5	-1
CO[C@@H]1CN(C)C(=O)c2cc(NC(=O)C3CCC3)ccc2OC[C@H](C)N(C)C[C@H]1C	·	·	·	·	0	·
COC(=O)/C=C/c1ccccc1S(=O)(=O)N(Cc1ccccc1)Cc1ccco1	57*	-22	-2	0	-5	·
O=C(Nc1nccs1)[C@H]1[C@H](CO)[C@H]2Cn3c(cccc3=O)[C@@H]1N2C(=O)C1CCCCC1	·	·	·	·	·	0
Cc1nc2ncccn2c1-c1csc(Nc2ccc(O)cc2)n1	-13	-5	1	0	·	6
O=C(NC[C@H]1CC[C@H]2[C@H](CN2S(=O)(=O)c2ccccc2)O1)NC1CCCCC1	·	·	·	·	·	0
Cc1onc(-c2ccccc2)c1C(=O)NNC(=O)c1ccccc1O	-3	0	0	68*	-3	1
C=C(C)Cc1c(C)c(C#N)c2[nH]c3ccccc3n2c1=O	14	-15	1	131*	0	0
CC1(C)Oc2ccc(NC(=O)C3COc4ccccc4O3)cc2O1 (stereo not given)	4	-45	-1	41*	0	·
COc1ccc(C=NNC(=O)c2cc(C)oc2C)cc1O	1	-105	-3	-1	0	10*
CO[C@@H]1CN(C)C(=O)c2ccc(NC(=O)Cc3ccccc3)cc2OC[C@@H](C)NC[C@@H]1C	·	·	·	·	0	-1
Cc1cccc(C(=O)NC(=S)NCc2ccccc2)c1	10	-38	-1	19	0	0
COc1cc(/C=N/NC(=O)Cn2nnc3ccccc32)ccc1O	-6	5	-2	-3	·	12*
SMILES	Yp Topo-I inh	PrP 5UTR inh	FadD28 binding	PfHsp40 yeast	BioA inh	TcdB GH inh
Oc1cc(O)cc(-c2cc3ccc(O)cc3o2)c1	-21	2	7	3	3	1
COc1cc(/C=C(\C#N)C(=O)c2ccc(O)c(O)c2)cc(I)c1O	-13	-18	12*	5	1	-7
Cc1ccc2oc(C(=O)Nc3ccc(S(=O)(=O)Nc4onc(C)c4C)cc3)c(C)c2c1	12	-9	-2	-1	-2	0
O=Cc1cc(OCc2ccccc2)ccc1[B-](F)(F)F	3	1	1	160*	1	-3
Cc1[nH]nc(C(=O)NN=Cc2ccccc2Cl)c1N=NN(C)C	2	-30	-4	41*	·	1
COC[C@H]1OC(=O)c2coc3c2[C@@]1(C)C1=C(C3=O)[C@@H]2CCC(=O)[C@@]2(C)C[C@H]1OC(C)=O	4	15	-7	123*	·	-5
